Test results published in PubChem BioAssay (NCATS).
Results filed as inconclusive are left out. The source made the active and inactive calls. Calls come from the whole dose curve; as a rule, active = well fitted curve in the direction sought with a large enough effect; inconclusive = small, poorly fitted or top-dose-only effect, or another doubt; inactive = no such curve, though single readings can be large; an effect the other way counts as inactive or inconclusive.

How the values were obtained:
[1] = Cell Viability - LYMP2-013 (AID 970); note: series mostly up to about 92 µM; nearly all actives have a fitted effect of over 55% in size
Summary of the method: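 Human lymphoblastoid cells, 2500/well, were preincubated 5 hr at 37 C, then treated with compounds for 24 hr at 37 C in complete medium. Intracellular ATP was read by CellTiter-Glo luminescence; AC50 from Hill-equation fits of concentration-response data.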

[2] = Cell Viability - LYMP2-015 (AID 971); note: nearly all actives have a fitted effect of over 55% in size
Summary of the method: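 Human lymphoblastoid cells (2500/well) in complete medium were preincubated 5 hr at 37 C, then compound-treated 24 hr at 37 C. Intracellular ATP was read by CellTiter-Glo luminescence after 30 min at room temperature; AC50 came from Hill-equation concentration-response fits.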

[3] = Cell Viability - LYMP2-017 (AID 972); note: series mostly up to about 92 µM; nearly all actives have a fitted effect of over 55% in size
Summary of the method: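 Human lymphoblastoid cells (2500/well) were seeded in complete medium, held 5 hr at 37 C, then exposed to compounds for 24 hr at 37 C. Intracellular ATP was read by CellTiter-Glo luminescence after 30 min at room temperature, with AC50 values from Hill-equation fits.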

[4] = Cell Viability - LYMP2-021 (AID 974);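 note: compound exposure lasts 24 hours at 37 °C; nearly all actives have a fitted effect of over 55% in size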
Summary of the method: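 Human lymphoblastoid cells (2500/well) were preincubated 5 hr at 37 C, then exposed to compounds for 24 hr at 37 C in complete medium. Intracellular ATP was read by CellTiter-Glo luminescence; AC50 came from Hill-equation fits of concentration-response data.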

[5] = Cell Viability - LYMP2-023 (AID 975)
Summary of the method: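 Human lymphoblastoid cells (2500/well) were preincubated 5 hr at 37 C, then exposed to compounds for 24 hr at 37 C in complete medium. Cellular ATP was read by CellTiter-Glo luminescence, and AC50 came from Hill-equation fits.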

[6] = Cell Viability - LYMP2-025 (AID 976); note: series mostly up to about 92 µM
Summary of the method: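 Human lymphoblastoid LYMP2-025 cells (2500/well) were pre-incubated 5 hr at 37 C, then treated with compounds for 24 hr at 37 C in complete medium. Viability was read as intracellular ATP by CellTiter-Glo luminescence; AC50 from Hill fits.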

[7] = Cell Viability - LYMP2-002 (AID 977);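 note: series mostly up to about 92 µM; compound exposure lasted 24 h at 37 °C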
Summary of the method: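 Cytotoxicity is scored as concentration-dependent loss of cellular ATP in a human lymphoblastoid line after 24 hr compound treatment at 37 C. AC50 is obtained by modelling concentration-response data with the Hill equation.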

[8] = Cell Viability - LYMP2-006 (AID 978); note: series mostly up to about 92 µM; nearly all actives have a fitted effect of over 60% in size
Summary of the method: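 Human lymphoblastoid cells (LYMP2-006), 2500/well in complete medium, were treated with compound for 24 hr at 37 C. Cellular ATP was read by CellTiter-Glo luminescence after 30 min, and AC50 values came from Hill-equation fits of concentration-response data.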

[9] = Cell Viability - LYMP2-007 (AID 979);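 note: cells exposed to compound for 24 h before reading; nearly all actives have a fitted effect of over 60% in size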
Summary of the method: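 Human lymphoblastoid cells (2500/well) were plated in complete medium, incubated 5 hr at 37 C, then exposed to compounds for 24 hr at 37 C. Intracellular ATP was read by CellTiter-Glo luminescence after 30 min at room temperature; AC50 from Hill fits.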

[10] = Cell Viability - LYMP2-008 (AID 980); note: nearly all actives have a fitted effect of over 60% in size
Summary of the method: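 Human lymphoblastoid cells (2500/well) were plated, held 5 hr at 37 C, then exposed to compounds for 24 hr at 37 C in complete medium. Intracellular ATP was read by CellTiter-Glo luminescence; AC50 from Hill-fitted concentration-response.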

[11] = Cell Viability - LYMP2-012 (AID 982)
[12] = Cell Viability - LYMP2-014 (AID 983); note: series mostly up to about 92 µM; nearly all actives have a fitted effect of over 50% in size
Summary of the method: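 Human lymphoblastoid cells (2500/well) were pre-incubated 5 hr at 37 C, then exposed to compounds in complete medium for 24 hr at 37 C. Intracellular ATP was read by CellTiter-Glo luminescence after 30 min at room temperature; AC50 from Hill fits.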

[13] = Cell Viability - LYMP2-016 (AID 984); note: nearly all actives have a fitted effect of over 55% in size
Summary of the method: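 Human lymphoblastoid LYMP2-016 cells, 2500 per well, treated with compounds for 24 h at 37 C. Viability read as intracellular ATP by CellTiter-Glo luminescence after 30 min at room temperature; AC50 from Hill fits of concentration-response.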

[14] = Cell Viability - LYMP2-018 (AID 985);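 note: compound exposure lasted 24 hr at 37 °C; nearly all actives have a fitted effect of over 50% in size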
Summary of the method: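 Human lymphoblastoid cells (2500/well) were pre-incubated 5 hr at 37 C, then exposed to compounds for 24 hr at 37 C in complete medium. Viability was read as intracellular ATP by CellTiter-Glo luminescence; AC50 values came from Hill-equation fits.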

[15] = Cell Viability - LYMP2-020 (AID 986)
Summary of the method: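 Human lymphoblastoid cells, 2500/well, were pre-incubated 5 hr at 37 C, then exposed to compounds for 24 hr at 37 C in complete medium. Intracellular ATP was read by CellTiter-Glo luminescence, and AC50 was derived by Hill fitting of concentration-response data.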

[16] = Cell Viability - LYMP2-022 (AID 987); note: nearly all actives have a fitted effect of over 55% in size
Summary of the method: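 Human lymphoblastoid cells, 2500/well, preincubated 5 hr at 37 C, then exposed to compounds over a concentration range for 24 hr at 37 C in complete medium. Viability read as intracellular ATP by CellTiter-Glo luminescence after 30 min at room temperature; AC50 from Hill fits.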

[17] = Cell Viability - LYMP2-024 (AID 988); note: nearly all actives have a fitted effect of over 60% in size
Summary of the method: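 Human lymphoblastoid cells (2500/well) in complete medium were preincubated 5 hr at 37 C, then exposed to compounds for 24 hr at 37 C. Intracellular ATP was read by CellTiter-Glo luminescence; AC50 from Hill-equation fits of concentration-response data.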

[18] = Cell Viability - LYMP2-026 (AID 989); note: nearly all actives have a fitted effect of over 50% in size
Summary of the method: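 Human lymphoblastoid cells (2500/well) in complete medium were preincubated 5 hr at 37 C, then exposed to compounds for 24 hr at 37 C. Cellular ATP was read by CellTiter-Glo luminescence; AC50 from Hill-equation fits of concentration-response data.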

[19] = target: Alpha-galactosidase A (Homo sapiens) (UniProt P06280); assay: Counterscreen for Glucocerebrosidase Inhibitors: qHTS Assay for Human alpha-Galactosidase at pH 4.5 (AID 992)
Alpha-galactosidase A (Homo sapiens), sequence (P06280 whole entry, looked up): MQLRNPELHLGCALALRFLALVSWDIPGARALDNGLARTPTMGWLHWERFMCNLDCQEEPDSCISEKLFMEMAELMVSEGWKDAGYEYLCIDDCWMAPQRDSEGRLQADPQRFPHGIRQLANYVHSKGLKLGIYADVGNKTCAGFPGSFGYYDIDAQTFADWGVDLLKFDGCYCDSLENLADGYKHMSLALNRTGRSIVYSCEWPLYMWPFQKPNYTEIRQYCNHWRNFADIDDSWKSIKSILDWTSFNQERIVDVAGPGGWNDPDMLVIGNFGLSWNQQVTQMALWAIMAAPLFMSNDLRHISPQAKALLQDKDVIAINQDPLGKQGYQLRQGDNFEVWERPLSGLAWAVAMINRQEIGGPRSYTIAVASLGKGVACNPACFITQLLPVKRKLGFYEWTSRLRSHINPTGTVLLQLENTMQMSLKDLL
Summary of the method: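 Read-out is 4-methylumbelliferone fluorescence (365 nm excitation, 440 nm emission) after a pH 10 NaOH/glycine stop. Reactions held 2 nM enzyme and 80 uM substrate at pH 4.5 for 20 min at room temperature.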

[20] = Cell Viability - LYMP1-002 - Assay at 40 hr (AID 994); note: nearly all actives have a fitted effect of over 60% in size
Summary of the method: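 Human lymphoblastoid cells, 2500/well in complete medium, were preincubated 5 hr at 37 C, then exposed to compounds for 40 hr at 37 C. Intracellular ATP was read by CellTiter-Glo luminescence after 30 min at room temperature; AC50 from Hill-equation fits.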

Measured: Potency

NS(=O)(=O)c1cc2c(cc1Cl)NCNS2(=O)=O
inactive: [1] | [2] | [3] | [4] | [5] | [6] | [7] | [8] | [9] | [10] | [11] | [12] | [13] | [14] | [15] | [16] | [17] | [18] | [19] | [20]

Cc1cn([C@H]2C=C[C@@H](CO)O2)c(=O)[nH]c1=O
inactive: [1] | [2] | [3] | [4] | [5] | [6] | [7] | [8] | [9] | [10] | [11] | [12] | [13] | [14] | [15] | [16] | [17] | [18] | [19] | [20]

N[C@@H](Cc1c[nH]c2ccc(O)cc12)C(=O)O
inactive: [1] | [2] | [3] | [4] | [5] | [6] | [7] | [8] | [9] | [10] | [11] | [12] | [13] | [14] | [15] | [16] | [17] | [18] | [19] | [20]

COc1ccc2[nH]cc(CCNC(C)=O)c2c1
inactive: [1] | [2] | [3] | [4] | [5] | [6] | [7] | [8] | [9] | [10] | [11] | [12] | [13] | [14] | [15] | [16] | [17] | [18] | [19] | [20]

Cn1ccc2cc3c(cc21)CCN3C(=O)Nc1cccnc1
inactive: [19]

O=C(CCCN1CCC(O)(c2ccc(Cl)cc2)CC1)c1ccc(F)cc1
inactive: [19]

O=C(c1ccc(OCCN2CCCCC2)cc1)c1c(-c2ccc(O)cc2)sc2cc(O)ccc12
inactive: [19]

Clc1ccc2c(c1)C(N1CCNCC1)=Nc1ccccc1O2
inactive: [19]

Clc1ccc(C(c2ccccc2Cl)C(Cl)Cl)cc1 (stereo not given)
inactive: [1] | [2] | [3] | [4] | [5] | [6] | [7] | [8] | [9] | [10] | [11] | [12] | [13] | [14] | [15] | [16] | [17] | [18] | [19] | [20]

CC(C)Cc1ccc(C(C)C(=O)O)cc1 (stereo not given)
inactive: [19]

O=c1c(O)c(-c2ccc(O)c(O)c2)oc2cc(O)cc(O)c12
inactive: [19]

COc1ccc2c(c1)c(CC(=O)O)c(C)n2C(=O)c1ccc(Cl)cc1
inactive: [1] | [2] | [3] | [4] | [5] | [6] | [7] | [8] | [9] | [10] | [11] | [12] | [13] | [14] | [15] | [16] | [17] | [18] | [19] | [20]

COc1ccc(CCN(C)CCCC(C#N)(c2ccc(OC)c(OC)c2)C(C)C)cc1OC (stereo not given)
inactive: [6]

Nc1ccn([C@H]2CC[C@@H](CO)O2)c(=O)n1
inactive: [1] | [2] | [3] | [4] | [5] | [6] | [7] | [8] | [9] | [10] | [11] | [12] | [13] | [14] | [15] | [16] | [17] | [18] | [19] | [20]

Nc1c2c(nc3ccccc13)CCCC2
inactive: [1] | [2] | [3] | [4] | [5] | [6] | [7] | [8] | [9] | [10] | [11] | [12] | [13] | [14] | [15] | [16] | [17] | [18] | [19] | [20]

Cn1c(=O)c2c(ncn2C)n(C)c1=O
inactive: [1] | [2] | [3] | [4] | [5] | [6] | [7] | [8] | [9] | [10] | [11] | [12] | [13] | [14] | [15] | [16] | [17] | [18] | [19] | [20]

CCOC(=O)Nc1ccc(NCc2ccc(F)cc2)nc1N
inactive: [19]

CN(Cc1cnc2nc(N)nc(N)c2n1)c1ccc(C(=O)N[C@@H](CCC(=O)O)C(=O)O)cc1
inactive: [19]

CC(COc1ccccc1)N(CCCl)Cc1ccccc1 (stereo not given)
inactive: [20]
